Compound activity as filed in PubChem.
Compounds with a hit are over-represented: about 4% of the library has one in this group of screens.
TWEAK-Fn14 inh: inhibitors of TWEAK-Fn14 signaling, primary screen, luciferase reporter cells, uHTS; TWEAK-stimulated Fn14 reporter cells, luciferase luminescence, 8 h; hit rate 2% among 360,000; inhibition, % at 10 µM; AID 1159606, 2016; in the data active = inhibition above about 50%
CF NFkB inh: inhibitors of PAF-induced NF-kB signaling, primary screen, cell-based, GFP fluorescence, uHTS. KKLEB NF-kB-GFP reporter, GFP fluorescence overnight. hit rate 0.86% among 360,000. inhibition, % at 5 µM;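 active = at least 50% inhibition at 5 µM, scaled per plate between neutral and stimulator controls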;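 also: PAF is a Pseudomonas aeruginosa culture filtrate used as stimulus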
TROY NFkB inh: inhibitors of TROY-driven NF-kB signaling, primary screen, Q293 LMP1-TROYcd cells, NF-kB luciferase, uHTS | hit rate 0.98% among 360,000 | inhibition, % at 10 µM | Q293 LMP1-TROYcd NF-kB luciferase reporter, 4 h;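 active = compounds whose plate-normalised and pattern-corrected inhibition of the luciferase reporter signal at the single screening dose is 50% or more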
KKLEB cytotox: cytotoxicity in KKLEB CF airway cells, primary screen, cytotoxicity control for CF NF-kB inhibitor project, cell-based, uHTS, fluorescence assay plates; AID 602141, 2011; hit rate 0.36% among 360,000; activity change (cytotoxicity), % at 5 µM; KKLEB CF airway cells viability, ATPlite luminescence, overnight; stronger effect = lower value; cells stimulated with P. aeruginosa culture filtrate;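 active = corrected activity change at or below -50% at 5 µM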
Peg3 prom inh-1: Peg3 promoter-driven luciferase inhibitors, primary screen, cell-based, HeLa, luciferase luminescence | hit rate 1.7% among 360,000 | HeLa PEG-Prom luciferase reporter, overnight | inhibition, % at 20 µM | AID 588405, 2011;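 active = inhibition of at least 50% at 20 µM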
HIF-2a inh: HIF-2a reporter inhibitors, primary screen, luminescence, 786-0 RCC cells; hit rate 0.72% among 360,000; inhibition, % at 18.8 µM; AID 624352, 2012; 786-0 RCC cells HIF-2a reporter, luciferase luminescence, overnight;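 active = inhibition of the luminescence signal of 40% or more relative to plate controls, in a single-dose primary screen at 18.75 µM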
Peg3 prom inh-2: Peg3 promoter reporter inhibitors, retest, confirmation, cell-based, HeLa, luciferase reporter, single concentration | shares compounds with Peg3 prom inh-1 | hit rate 84% among 1,300 | inhibition, % at 20 µM | HeLa PEG-Prom luciferase reporter, luminescence, overnight;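 active = at 20 µM dose, 40% or more inhibition averaged across four replicates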
Large screens that a line does not name were inactive (follow-up assays come after a bar, where shown).

COc1ccc(/C(C)=N/NC(=O)CNC(=O)C(c2ccccc2)c2ccccc2)c(OC)c1	none
O=C(Oc1c(CN2CCOCC2)cc(Cl)c2cccnc12)c1ccccc1Cl	Peg3 prom inh-1 50 | Peg3 prom inh-2 43
O=C(C[n+]1ccc(-c2cc(C(=O)Nc3cccc(C(F)(F)F)c3)c3ccccc3n2)cc1)c1cccc([N+](=O)[O-])c1	Peg3 prom inh-1 89 | Peg3 prom inh-2 62
COc1ccc(C(=O)N(C)C(C)c2nccs2)cc1OC1CCN(C(C)=O)CC1 (stereo not given)	none
CNc1nc(N)c([N+](=O)[O-])c(NC2CCCCC2)n1	none
CN(C)CC1CCC/C(=C\c2ccc(OC(=O)c3ccc(Cl)cc3)cc2)C1=O (stereo not given)	Peg3 prom inh-1 105 | Peg3 prom inh-2 100
CCOc1ccc(C(=O)O/N=C(\N)c2ccccn2)cc1	TWEAK-Fn14 inh 103, TROY NFkB inh 87, Peg3 prom inh-1 114, HIF-2a inh 68 | Peg3 prom inh-2 95
O=C(NCCc1ccccc1)C(=O)NCC1CCCN1S(=O)(=O)c1ccccc1 (stereo not given)	none
COc1cccc(Nc2nc(C(N)C3CCCCC3)cs2)n1 (stereo not given)	Peg3 prom inh-1 96 | Peg3 prom inh-2 63
Cc1ccc(C)c(OCCn2cc(C(=O)O)c3ccccc32)c1	none
COC(=O)C1=C(C(=O)OC)C(C(=O)OC)C(C(=O)OC)C(C(=O)OC)(C(=O)OC)C(C(=O)OC)=C1C(=O)OC (stereo not given)	Peg3 prom inh-1 107 | Peg3 prom inh-2 99
O=C(/C=C/c1ccco1)OCC(=O)N1CCCCC1	none
Cc1cccc(N2C(=O)CC(Sc3nc(C)cc(C)n3)C2=O)c1 (stereo not given)	none
O=[N+]([O-])c1ccc(-c2nc(Nc3cccc(O)c3)c3ccccc3n2)cc1	TWEAK-Fn14 inh 80, TROY NFkB inh 82, Peg3 prom inh-1 81 | Peg3 prom inh-2 91
Oc1[nH]c2c(Cl)cc(Cl)cc2c1N=NC(=S)NCC1CCCO1 (stereo not given)	TWEAK-Fn14 inh 103, Peg3 prom inh-1 97 | Peg3 prom inh-2 inactive
O=C(COc1ccc2c(c1)CCC2)Nc1ccccn1	TWEAK-Fn14 inh 97, TROY NFkB inh 71, Peg3 prom inh-1 75, HIF-2a inh 60 | Peg3 prom inh-2 67
Cc1ccc(-c2nc(C(Cl)Cl)c3ccccc3n2)cc1	Peg3 prom inh-1 111 | Peg3 prom inh-2 99
COc1ccc(-c2nnc(SCc3csc(N)n3)n2C)cc1	none
COc1ccc(N2CCN(C(=O)Cc3ccc(Cl)cc3)CC2)cc1	none
CCCCCCCCNS(=O)(=O)CCNC1CC1	none
Cc1sc2ncnc(N3CCC(C(=O)NNC(=O)COc4ccccc4Cl)CC3)c2c1C	none
COc1ccc(-c2cc(C(=O)N(C)CC(=O)Nc3ccccc3Br)c3ccccc3n2)cc1OC	Peg3 prom inh-1 54 | Peg3 prom inh-2 inactive
COC(=O)C1=C(C(=O)OC)[C@@H]2N(Cc3ccccc3)c3ccccc3[C@@]23C[C@@H](C(=O)OC)N(C(C)=O)C3=N1	none
CCc1nc2c(OCCOc3ccc(F)cc3)cccn2c1N(C)C(=O)c1ccc(OC)cc1	none
Cc1nc(C)c(-c2ccc(SCc3ccccc3F)nn2)s1	none
CCN1CCN(Cc2c(O)ccc3c2O/C(=C\C=C\c2ccccc2)C3=O)CC1	Peg3 prom inh-1 108, HIF-2a inh 92 | Peg3 prom inh-2 77
CCCC1(CCC)NC(=O)N(CC(=O)N2CCc3ccccc32)C1=O	none
COc1cccc(CN(C)C(=O)c2cc(-c3cccs3)nc3ccccc23)c1	Peg3 prom inh-1 61 | Peg3 prom inh-2 67
CC(C)N1C/C(=C/c2ccsc2)C(=O)/C(=C/c2ccsc2)C1	Peg3 prom inh-1 103 | Peg3 prom inh-2 inactive
O=C1N[C@@H](c2ccccc2)COC(=O)[C@@H](Cc2ccc(F)cc2)CC/C=C/C[C@H]1CC(=O)N(CCO)Cc1ccccc1	Peg3 prom inh-1 52 | Peg3 prom inh-2 47
Nc1ccc(C(=O)N/N=C/c2sc(N3CCOCC3)nc2-c2ccccc2)cc1	none
Cc1ccc(C)c(OCCC(=O)N2CCN(S(=O)(=O)c3ccc([N+](=O)[O-])cc3)CC2)c1	none
CN[C@H]1C[C@H]2c3[nH]c4ccc(-c5ccc(OC)cc5)cc4c3CCN2C(=O)[C@H]1[C@H](C)O	Peg3 prom inh-1 101 | Peg3 prom inh-2 98
CC1(C)C(=O)C=CC(=O)C(C)(C)C(=O)C=CC(=O)C(C)(C)C2=CC=C(O2)C(C)(C)C(=O)C=CC1=O	Peg3 prom inh-1 106 | Peg3 prom inh-2 100
O=C(CN1CCN(S(=O)(=O)c2ccccc2)CC1)NC(=O)NCc1ccccc1	none
COc1ccccc1-c1cn(CC[C@H]2CC[C@@H](NS(=O)(=O)c3ccccc3C)[C@@H](CO)O2)nn1	none (no result: TWEAK-Fn14 inh, CF NFkB inh, TROY NFkB inh, KKLEB cytotox, Peg3 prom inh-1)
CCOc1ccc2nc(NC(=O)c3ccccn3)sc2c1	TROY NFkB inh 67, Peg3 prom inh-1 104 | Peg3 prom inh-2 90
CCN(CC)CCNC(=O)c1ccc(NC(=O)c2cccc(S(=O)(=O)N(C)C3CCCCC3)c2)cc1	Peg3 prom inh-1 83 | Peg3 prom inh-2 89
CCCCCCOc1ccc(/C(C)=N/NC2=NCCN2)cc1	Peg3 prom inh-1 108 | Peg3 prom inh-2 98
COc1ccc(-c2cc3nc4n(c(=O)c3s2)CCC4)cc1	TWEAK-Fn14 inh 95, TROY NFkB inh 62, Peg3 prom inh-1 59 | Peg3 prom inh-2 inactive
c1ccc(-c2nc(-c3ccncc3)no2)cc1	none
O=C(COC(=O)c1ccc2ccccc2n1)NC1CCCCC1	none
Cc1cccc(NC(=O)CSc2nc3ccccc3c3nc(CCc4c(C)n[nH]c4C)nn23)c1	TWEAK-Fn14 inh 60, Peg3 prom inh-1 57 | Peg3 prom inh-2 58
O=C(CCn1cnc(-c2ccccc2)c1-c1ccccc1)N/N=C/c1ccccc1O	Peg3 prom inh-1 56 | Peg3 prom inh-2 70
CCS(=O)(=O)N1CCC(C(=O)Nc2ccccc2OC)CC1	none
